Most compounds without a hit are left out; they make up all but 1.5% or so of the library.
APE1 inh – inhibitors of human APE1 endonuclease; recombinant APE1, TAMRA/BHQ-2 abasic DNA cleavage fluorescence; P27695; Potency, µM (highest dose often 65.8 µM), for inactives: at the top dose activity change, negative = inhibition, most hits filed as inhibitors; hit rate 0.35% among 350,000; AID 2517;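 also: potency is read from the fitted curve at half-maximal effect; plate controls were vehicle for no effect and reference inhibitor for full effect; nearly all actives have a fitted effect of over 55% in size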
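Incision of a quenched TAMRA/BHQ-2 THF abasic-site duplex (50 nM) by 0.75 nM APE1, after 15 min compound preincubation, measured as fluorescence increase over three 60 s reads. Values normalized to buffer, DMSO and NSC13755 control wells.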
PI5P4Ka inh – blocks human PI5P4K alpha kinase activity; AID 652105; hit rate 1.2% among 330,000; P48426; PI5P4Kalpha enzyme, ADP-Glo luminescence, 60 min; active compounds read low; max response, %; active = max response of -50% or lower; inconclusive = between -30% and -50%; inactive = -30% or higher; also: value at the top dose of about 77 µM
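qHTS, 1536-well: enzyme/substrate mix, compound by pin tool, 5 microM ATP final; RT 60 min; ADP-Glo reagents 1 (45 min) then 2 (30 min); luminescence.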
GCN5L2 inh – GCN5L2 (KAT2A) acetyltransferase inhibition; GCN5L2 HAT assay, ThioGlo1 CoA-SH fluorescence; Q92830; hit rate 0.21% among 390,000; Potency, µM (series often up to 58.9 µM), for inactives: top-dose activity change, negative = inhibition, actives largely listed as inhibitors; also: potency is read from the fitted curve at half-maximal effect
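Preincubate 20nM GCN5L2 with compound 15 min, RT → add 50uM ThioGlo1 + 75uM H3(1-25) + 70uM acetyl-CoA → read fluorescence 0 and 20 min. Primary qHTS; fluorescent artifacts likely.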
BLM helicase inh – inhibitors of human Bloom syndrome helicase BLM; P54132; recombinant BLM DNA unwinding, fluorescence dequenching; Potency, µM (doses to about 56.1 µM), inactives show at the top dose activity change, negative = inhibition, most hits filed as inhibitors; hit rate 0.2% among 350,000;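 also: potency is read from the fitted curve at half-maximal effect; plate controls were vehicle for no effect and no enzyme for full effect; nearly all actives have a fitted effect of over 35% in size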
RECQ1 inh – inhibitors of human RECQ1 DNA helicase | RECQ1 DNA unwinding, red fluorescence kinetic read | Potency, µM (doses to about 57.3 µM), for inactives: top-dose activity, negative = inhibition, usual class: inhibitors | hit rate 0.54% among 240,000 | AID 2549;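 also: potency is read from the fitted curve at half-maximal effect; plate controls were vehicle for no effect and no enzyme for full effect; nearly all actives have a fitted effect of over 30% in size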
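RECQ1T1 50 nM; forked duplex (20 bp + 30-nt ss tails) 200 nM, ATP 2 mM final; pH 8.0, 2 mM MgCl2, 2.5 ug/ml poly(dI-dC); 15 min compound preincubation; discontinuous kinetic read over 2 h at RT.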
FEN1 inh – blocks human flap endonuclease 1; AID 588795; hit rate 0.35% among 390,000; Recombinant FEN1 flap cleavage, fluorescence, 15 min; Potency, µM (doses to about 114 µM), inactives show at the highest dose activity change, negative = inhibition, usual class: inhibitors; also: potency is read from the fitted curve at half-maximal effect; nearly all actives have a fitted effect of over 65% in size
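Quantitative HTS format: each compound was titrated, incubated with 10 nM nuclease for 15 min at room temperature, then challenged with flap substrate at 50 nM final. Signal change over 15 min gave concentration–effect curves.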
Numbers without * were called inactive; i = inactive; ? = inconclusive; . = no result given; [ ] = another dose, or the depositor's remark. Unless noted, calls follow the shape of the dose curve; as a rule, active = well fitted curve in the direction sought with a large enough effect; inconclusive = small, poorly fitted or top-dose-only effect, or another doubt; inactive = no such curve, though single readings can be large; an effect the other way counts as inactive or inconclusive. Unless noted, % is scaled to controls: 0 for no effect and ±100 for the full control effect.

SMILES	APE1 inh	PI5P4Ka inh	GCN5L2 inh	BLM helicase inh	RECQ1 inh	FEN1 inh
CCOc1cc(/C=C(\C#N)C(=O)Nc2cccc(C(=O)O)c2)cc(Br)c1OC(=O)c1ccc(OC)cc1	-3%	?	25µM*	-24%	.	-29%
CN(C)c1ccc(N=Nc2ccc(/C=C/c3ccnc4ccccc34)cc2)cc1	.	.	.	.	.	25µM*
O=C(Nc1ccc2[nH]c(=S)sc2c1)Nc1ccccc1F	?	-72*	19%	-6%	i	-19%
O=C(O)c1cc2cccc(S(=O)(=O)N3CCCCC3)c2cc1O	21%	-64*	-17%	-2%	.	1%
Cc1cccc(Cn2cnc3c(cnn3C(C)(C)C)c2=O)c1F	-5%	.	.	.	.	-23%
COc1ccc2c3c(cccc13)C(=O)CC2	-17%	-14	-29%	5%	.	50µM*
COc1ccc(NC(=O)CCn2c(-c3ccc(F)cc3)cc(C(C)=O)c2C)c(OC)c1	.	.	-6%	0%	.	11%
CCS(=O)(=O)c1nn2c(N)c(/C=C3/C=CC(=O)C(OC)=C3)c(=O)nc2s1	0%	-84*	-2%	0%	11%	1%
CCOC(=O)C1=C(C)N(CCCC(=O)O)C(=O)NC1c1ccc2ccccc2c1 (stereo not drawn)	.	-75*	.	.	.	-2%
N#Cc1ccccc1-c1ccc2ncnc(NCc3cccs3)c2c1	3%	.	-8%	-4%	3%	.
CN(C)c1ccc(-c2cc(C3C4C=CCCC4(C)C(=O)N3Cc3ccccc3)ccc2F)cc1 (stereo not drawn)	-1%	.	.	-13%	-20%	3%
N.N.O=C(O)C1(C(=O)O)CCC1.[Pt]	6.3µM*	.	.	0%	-29%	.
Cc1ccc(N(CCC#N)C(=O)CSc2ccc3c(c2)OCCO3)cc1	10%	4	30%	-6%	0%	4%
N#C/C(=C(/O)CSc1nnc(Cc2cccs2)n1C1CCCCC1)c1nc2ccccc2[nH]1	3%	-64*	-14%	4%	2%	-5%
CCCNc1nc(C#N)nc(Nc2ccccc2)n1	-1%	.	.	-11%	-7%	.
Cc1ccc(NC(=O)CN2C(=O)S/C(=C\c3ccc(-c4cccc(C(=O)O)c4C)o3)C2=O)cc1C	?	?	0%	?	12%	50µM*
Nc1ncnc2c1ncn2CCOCP(=O)(O)O	.	.	3%	-11%	.	.
N#Cc1nc(-c2ccc(OCc3ccccc3Cl)cc2)oc1N1CCC(C(N)=O)CC1	.	.	.	.	.	-3%
CCCSC1=N/C(=C\c2ccsc2)C(=O)S1	-4%	1	?	-4%	i	-8%
COc1cc(NS(=O)(=O)c2ccc(NC(=S)NC(=O)c3sc4ccccc4c3Cl)cc2)nc(OC)n1	-1%	-27	0%	-7%	-5%	-5%
CCCCCCCCN1C(=O)[C@H](CC(=O)NCc2ccc(C)o2)C[C@@]2(C(=O)OC)CCCCC=C12	.	-65*	.	.	.	.
Cc1cccc(C2=NN(c3ccccc3)[C@@H](C(=O)N3CCOC3=O)[C@@H]2c2ccc(Cl)cc2)c1	?	7	?	-11%[75.6 µM]	-17%	-6%
COc1cc(/C=C2/SC(=S)N(Cc3ccccc3)C2=O)cc(Cl)c1O	-33%	?	-13%	3%	.	?
COc1cc2nc(-c3ccccc3C)oc(=O)c2cc1OC	37%	6	0%	-5%	.	8%
Cc1ncc(C(O)c2ccc(N(C)C)cc2)n1Cc1ccccc1 (stereo not drawn)	.	-18	.	.	.	.
COc1ccc(CN2CC[C@H]3C=CC[C@@H](C(=O)Nc4ccccc4)[C@H]3C2=O)cc1OC	.	.	.	.	.	-4%
COC(=O)C1=C(C(=O)OC)[C@@H]2N(Cc3ccccc3)c3ccccc3[C@@]23C[C@@H](C(=O)OC)N(S(=O)(=O)c2cccs2)C3=N1	-3%[12.4 µM]	.	.	0%[12.4 µM]	-3%[11.5 µM]	.
CCC1Cc2c(nc(N)c3c(N)nc(N4CCCCC4)c(C#N)c23)O1 (stereo not drawn)	-1%	6	-14%	-21%	2%	?
O=C(O)c1ccccc1NS(=O)(=O)c1cccc(-n2sc3ccccc3c2=O)c1	-7%	-97*	0.45µM*	1%	.	89µM*
COC(=O)c1ccc(Cn2c(O)c(N=NC(N)=S)c3ccccc32)o1	?	-57*	-4%	-12%	?	-13%

High-throughput results as filed in PubChem BioAssay.
